Out of some 62,000 compounds screened, about 120 (0.19%) were called active. No stated cut-off is given here; in the data, active means inhibition above about 20% (passing the limit was not always enough); inactive means the rest. What follows is part of a selection rich in actives, with near analogues and random picks from the rest.
Molecular target: Coagulation factor XI (Homo sapiens) (UniProt P03951)
Experiment: human factor XIa inhibition by mixtures – biochemical, 10-compound mixtures, primary screen (AID 680);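 further: each value is inhibition by a whole ten-compound pool holding the compound; 0% = enzyme with no mixture and 100% = wells lacking enzyme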
Conditions: purified FXIa, fluorogenic substrate, pooled mixtures; at 5 µM; active compounds read high

Coagulation factor XI (Homo sapiens), sequence (P03951 19-387 limits assumed): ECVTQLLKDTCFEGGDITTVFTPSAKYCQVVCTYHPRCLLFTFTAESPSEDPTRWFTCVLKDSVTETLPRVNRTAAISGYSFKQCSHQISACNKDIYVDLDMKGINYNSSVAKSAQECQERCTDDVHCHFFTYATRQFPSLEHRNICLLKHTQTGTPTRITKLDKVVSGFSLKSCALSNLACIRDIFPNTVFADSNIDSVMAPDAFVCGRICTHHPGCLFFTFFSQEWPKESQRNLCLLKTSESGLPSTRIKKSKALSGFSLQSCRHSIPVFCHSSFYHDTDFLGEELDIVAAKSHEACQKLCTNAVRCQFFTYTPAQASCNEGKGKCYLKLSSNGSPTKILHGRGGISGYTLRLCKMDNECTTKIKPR
Coagulation factor XI (Homo sapiens), sequence (P03951 388-625 limits assumed): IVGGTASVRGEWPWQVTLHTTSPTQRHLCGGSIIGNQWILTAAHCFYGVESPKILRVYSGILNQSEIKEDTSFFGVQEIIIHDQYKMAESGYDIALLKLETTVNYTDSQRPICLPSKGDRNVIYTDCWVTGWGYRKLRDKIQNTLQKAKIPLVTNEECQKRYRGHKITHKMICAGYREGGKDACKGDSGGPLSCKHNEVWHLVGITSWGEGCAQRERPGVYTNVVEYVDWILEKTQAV

inhibition, inactive:
CCOC(=O)C1CCN(C(=O)COc2cc(C)c(Br)c(C)c2)CC1 -1.91%
O=C(c1ccccc1)c1ccc(OC(=O)N2CCCC2)cc1 5.6%
Cc1ccc2nc(NCCCNC(=O)c3cnccn3)c(C#N)cc2c1 -0.515%
C=C(C)COc1ccc(-c2n[nH]c(C)c2-c2ccccc2)c(O)c1 6.11%
COc1ccccc1Cn1c(=S)[nH]c2cc(C(=O)N3CCN(C)CC3)ccc2c1=O 5.3%
COc1ccc(Cc2nnc(NS(=O)(=O)Cc3ccccc3)s2)cc1 10.4%
Brc1cccc(-c2nnc3n2CCC3)c1 2.48%
Cn1c(=NC(=O)c2cnccn2)sc2ccccc21 5.25%
O=C(CS(=O)(=O)c1cn(Cc2ccc(Cl)cc2)c2ccccc12)N1CCOCC1 -16.2%
COc1ccccc1CNC(=O)CCCn1c(=O)c2ccccc2n(CC(=O)NC2CCCC2)c1=O 0.555%
C[N+](C)(C)CCOP(=O)([O-])OC[C@H](O)CO 4.21%
O=C(CSc1nnc(-c2ccncc2)n1C1CCCCC1)Nc1ccccc1 8.47%
CCc1c(C)nc2ncnn2c1N1CCC(C(=O)NCc2ccc3c(c2)OCO3)CC1 8.05%
C=CCn1c(SCc2nnc(-c3ccccc3)o2)nnc1C(O)c1ccccc1 (stereo unspecified) -17.4%
CS(=O)(=O)N1CCCC(C(=O)N2CCOCC2)C1 (stereo unspecified) 6.58%
COc1ccc(-c2nnc(SC(C)C#N)o2)cc1 (stereo unspecified) -13.7%
O=C(CSC1=Nc2ccccc2C2=NC(c3ccccc3)C(=O)N12)NCC1CCCO1 (stereo unspecified) 2.26%
CCC(=NC1CC(C)(C)NC(C)(C)C1)C1=C(O)CC(C)(C)CC1=O -8.62%
COc1cccc(NC(=O)CN(C)S(=O)(=O)c2ccc(C)cc2)c1 -2.5%
O=C(c1cccc(C(=O)N2CCN(c3ccc(F)cc3)CC2)c1)N1CCN(c2ccc(F)cc2)CC1 0.53%
CCc1nnc(NC(=O)c2cccs2)s1 5.55%
COc1cccc(Nc2ncccc2C(=O)O)c1 5.89%
CCCc1[nH]nc2c1C(c1ccc(Br)s1)C(C#N)=C(N)O2 (stereo unspecified) 7.01%
CCn1cc(C(=O)N2CCN(C3CCCCC3)CC2)c2cc(OC)c(OC)cc2c1=O 4.42%
COc1cccc2c(C)c(C(=O)O)[nH]c12 -18%
CSc1ccc(S(=O)(=O)NCc2ccc(Cl)cc2)cc1 7.5%
